# Laboratory results taken from the supplement of paper PMC6555819.
# Legend:
# Assay in all cases: PBM binding z-score (relative to random genomic background probes); higher = stronger binding; sequences stand for … in GC…GCGATTGACAGCGTAGAATGAAGG
# [1] = system: FXR:RXRa (NR concentration 270 nM, RXRa partner concentration 90 nM)
# How it was run: (§1)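 Scanned fluorescence from custom Agilent 4×180K protein-binding microarrays was regression-normalized. Binding z-scores use random background probes as reference. Ligand-free nuclear receptor dimers were incubated on the arrays for 1 h and detected with antibodies against each partner (one per run).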
# [2] = system: LXRa:RXRa (NR concentration 270 nM, RXRa partner concentration 90 nM)
# How it was run: as §1
# [3] = system: LXRa homodimer (NR concentration 270 nM)
# How it was run: as §1
# [4] = system: LXRb:RXRa (NR concentration 270 nM, RXRa partner concentration 90 nM)
# How it was run: as §1
# [5] = system: LXRb homodimer (NR concentration 270 nM)
# How it was run: as §1
# [6] = system: PPARa:RXRa (NR concentration 270 nM, RXRa partner concentration 90 nM)
# How it was run: as §1
# [7] = system: PPARg:RXRa (NR concentration 180 nM, RXRa partner concentration 90 nM)
# How it was run: as §1
# [8] = system: PPARg:RXRa 270nM:90nM, anti-RXR (NR concentration 270 nM, RXRa partner concentration 90 nM)
# How it was run: as §1
# [9] = system: PPARg:RXRa 30nM:10nM, anti-RXR (NR concentration 30 nM, RXRa partner concentration 10 nM)
# How it was run: as §1
# [10] = system: PPARg:RXRa 90nM:30nM, anti-RXR (NR concentration 90 nM, RXRa partner concentration 30 nM)
# How it was run: as §1
# [11] = system: PPARg:RXRa DBDmut IVT, anti-RXR (DBD mutation: RXRa K156A/R161A, NR concentration 270 nM, RXRa partner concentration 90 nM)
# How it was run: as §1
# [12] = system: PPARg:RXRa IVT, anti-PPARg (NR concentration 270 nM, RXRa partner concentration 90 nM)
# How it was run: as §1
# [13] = system: PPARg DBDmut:RXRa IVT, anti-PPARg (DBD mutation: PPARg1 K132A/R137A, NR concentration 270 nM, RXRa partner concentration 90 nM)
# How it was run: as §1
# [14] = system: PPARg DBDmut IVT, anti-PPARg (DBD mutation: PPARg1 K132A/R137A, NR concentration 270 nM)
# How it was run: as §1
# [15] = system: PPARg homodimer (NR concentration 180 nM)
# How it was run: as §1
# [16] = system: PXR:RXRa (NR concentration 270 nM, RXRa partner concentration 90 nM)
# How it was run: as §1
# [17] = system: PXR homodimer (NR concentration 270 nM)
# How it was run: as §1
# [18] = system: RARa:RXR (NR concentration 270 nM, RXRa partner concentration 90 nM)
# How it was run: as §1
# [19] = system: RARa homodimer (NR concentration 270 nM)
# How it was run: as §1
# [20] = system: RARb:RXRa (NR concentration 270 nM, RXRa partner concentration 90 nM)
# How it was run: as §1
Sequence,PBM binding z-score [1],PBM binding z-score [2],PBM binding z-score [3],PBM binding z-score [4],PBM binding z-score [5],PBM binding z-score [6],PBM binding z-score [7],PBM binding z-score [8],PBM binding z-score [9],PBM binding z-score [10],PBM binding z-score [11],PBM binding z-score [12],PBM binding z-score [13],PBM binding z-score [14],PBM binding z-score [15],PBM binding z-score [16],PBM binding z-score [17],PBM binding z-score [18],PBM binding z-score [19],PBM binding z-score [20]
ATTAGTTGGTCAGCTGAGGTCACACACAATTCGG,3.77,3.68,3.19,3.95,1.13,3.96,2.32,2.81,1.44,2.13,2.22,3.28,0.989,1.49,3.67,5.59,2.59,4.84,2.74,3.72
TCTTGTAGATCAAGCAGGTCAAGAAAGCCTGAGT,0.916,1.2,0.357,1.67,-0.193,2.29,0.0976,1.6,2.11,2.16,1.73,1.75,0.414,-0.0194,0.82,1.7,0.497,1.91,0.192,1.79
ACTAGCAGGCCAAGGGTCACTCGAGATTAGTCCG,2.44,2.89,0.209,2.6,-0.293,4.51,7.9,7.44,6.36,8.11,1.3,3.54,-0.0207,-0.0831,2.15,3.15,-0.376,3.97,0.545,3.48
TCAATGAGGTTATAAGATCAGGGAACGTTGCAAA,1.62,1.48,-0.0675,1.39,-0.169,2.7,1.07,2.15,2.81,2.66,2.23,0.886,-0.23,0.398,0.29,0.939,-0.134,1.47,0.789,1.31
TGAATGAGGTTATCAGATCAGGGAACGTTGCAAA,1.75,1.5,-0.39,1.18,-0.266,3.2,1.74,2.18,0.777,1.28,1.59,2.2,0.55,-0.0543,1.69,0.942,-0.255,1.45,-0.892,1.44
TCTAATTGGTCAAAGGTCACACACTCGAAATGCG,6.13,5.81,4.4,5.53,2.67,6.59,10.7,9.75,10.1,12,3.57,6.22,4.31,4.82,12.2,6.35,1.5,7.91,5.86,5.27
TCATATAGGTAAATGCTAGGTGCAAGTCCGATCT,0.626,0.526,0.11,0.195,0.0143,1.05,0.562,2.08,3.84,2.96,3.77,1.96,1.24,0.918,0.912,0.511,0.449,0.897,0.586,0.263
